Bioassay records as filed in PubChem BioAssay.
The list is not random: actives were taken first. Their share in the collection is about 22%.
Pf growth 96h = inhibits malaria parasite growth, 96 h; AID 504834; P. falciparum luciferase reporter growth, 96 h; Potency, µM (doses to about 28.7 µM), without a hit: at the highest dose activity change, negative = inhibition, hits mostly inhibitors; 320,000 tested, 6.9% active; further: potency means the concentration at half of the fitted maximal effect; on the % scale 0 is the no-effect control and ±100 the full control effect
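Delayed-death screen, second-generation endpoint: infected erythrocytes, 2% hematocrit, 0.05% parasitemia final; 96 hours at 37 C, 5% CO2; luciferase detection reagent; luminescence decrease equals reduced growth.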
LmPK inhibitor = blocks Leishmania mexicana pyruvate kinase activity | Q27686 | purified LmPK, Kinase-Glo ATP luminescence, 1 h | 290,000 tested, 0.37% active | Potency, µM (titrated, usually from 57.5 µM), for inactives: top-dose activity change, negative = inhibition, actives largely listed as inhibitors; further: potency means the concentration at half of the fitted maximal effect; on the % scale 0 is the no-effect control and ±100 the full control effect
Target sequence (Q27686 whole entry, looked up): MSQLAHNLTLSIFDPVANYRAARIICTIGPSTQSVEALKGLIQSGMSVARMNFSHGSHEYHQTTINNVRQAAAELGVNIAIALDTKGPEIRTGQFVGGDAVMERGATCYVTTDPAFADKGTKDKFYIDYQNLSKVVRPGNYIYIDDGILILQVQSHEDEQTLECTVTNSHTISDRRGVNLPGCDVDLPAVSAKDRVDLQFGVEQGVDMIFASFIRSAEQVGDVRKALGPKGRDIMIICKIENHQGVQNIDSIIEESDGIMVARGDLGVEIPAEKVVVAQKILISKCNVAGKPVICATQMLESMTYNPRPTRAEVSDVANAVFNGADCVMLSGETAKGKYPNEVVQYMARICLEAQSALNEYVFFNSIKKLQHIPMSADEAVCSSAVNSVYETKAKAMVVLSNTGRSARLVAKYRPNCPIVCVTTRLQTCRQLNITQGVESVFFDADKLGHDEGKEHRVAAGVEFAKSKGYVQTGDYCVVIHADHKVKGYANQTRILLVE
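In 50 mM imidazole pH 7.2 with 7 mM MgCl2, LmPK (0.1 nM) turned over PEP (0.5 mM) and ADP (0.1 mM) for 1 h at room temperature. Luciferase read-out of ATP.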
Pf growth 48h = P. falciparum growth inhibition at 48 hours (one generation); P. falciparum luciferase growth in erythrocytes, 48 h; 310,000 tested, 5.9% active; Potency, µM (highest dose often 28.7 µM), without a hit: top-dose activity change, negative = inhibition, hits mostly inhibitors; further: potency means the concentration at half of the fitted maximal effect; on the % scale 0 is the no-effect control and ±100 the full control effect
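Firefly luciferase activity from engineered P. falciparum reports growth; inhibitors lower the luminescent signal. Cultures contained 2% hematocrit erythrocytes at 0.1% final parasitemia.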
CHX counter = counter-screen hit for Shiga toxin inhibitors, cycloheximide; cell reporter, cycloheximide protein synthesis inhibition counterscreen; max response, %; 300,000 tested, 12% active; AID 2314; in the data active means max response mostly above about 13%, no sharp cut-off; inactive means mostly below about 14%; further: read at 38.3 µM for the half of the compounds with a filed dose; 0% is about no effect
Shiga inhibitor = inhibitors of Shiga toxin in Vero cells; Vero cells, Shiga toxin protein synthesis inhibition reporter; inhibition, % at 38.7 µM; 290,000 tested, 9.2% active; AID 2315; in the data active means inhibition mostly above about 28%, no sharp cut-off; inactive means mostly below about 43%; further: 0% is about no effect
An asterisk follows results filed as active; ? = inconclusive; . = not tested or not shown; [ ] = another dose, or the depositor's remark. Unless noted, the call rests on the fitted dose curve; in most records, active means well fitted inhibition curve with a large enough effect; inconclusive means small, poorly fitted or top-dose-only effect, or another doubt; inactive means no such curve, though single readings can be large or run the other way.

SMILES	Pf growth 96h	LmPK inhibitor	Pf growth 48h	CHX counter	Shiga inhibitor
O=C(CSc1ccsc1[N+](=O)[O-])Nc1cc(F)ccc1F	31%	0%	-29%	19*	45*
COc1ccc(C2N(C(=O)N(C)C)CCN2S(=O)(=O)c2ccc(OC)cc2)cc1 (stereo not given)	27%	-3%	?	-2	-2
COc1ccc2sc(/C=C/c3ccccc3O)[n+](C)c2c1	-2%	-20%	3%	3	-10
Nc1ccc(C(=O)Nc2nc3ccccc3s2)cc1	243%	-29%	147%	41*	42*
COC(=O)c1cccc(NC(=S)NCCC2=CCCCC2)c1	12µM*	1%	20%	7	23
COc1cc([N+](=O)[O-])c2ncccc2c1	.	.	.	-6	-6
CCc1ccc(-c2cc(C)no2)cc1S(=O)(=O)N1CCC(C)CC1	?	1%	-29%	1	-6
O=C(O)c1ccc(N/N=C/c2cc(Br)cs2)cc1	-11%	-2%	187%	25*	29
Cn1ncc(Br)c1C(=O)N1CCCCCC1	-28%	-1%	2%	-3	-14
CCc1ccc(NC(=O)CSc2nnc(Cc3cccn3C)n2-c2ccc(F)cc2)cc1	2.3µM*	3%	10µM*	-1	-8
COc1cc(-c2n[nH]c(=S)n2/N=C/c2cccn2C)cc(OC)c1OC	?	7.9µM*	-26%	-3	3
O=C(Cn1c(=O)sc2ccccc21)Nc1ccc(O)cc1	-42%[5.75 µM]	-4%	-5%	5	0
CC(=O)Nc1sc(C)c(C)c1C(=O)OCC(=O)Nc1cc(S(=O)(=O)N2CCCCC2)ccc1Cl	?	-5%	?	-4	11
Cc1cccc(N(CC(=O)NCCc2ccccc2)C(=O)CCC(=O)Nc2ccccn2)c1C	-10%	0%	-11%	-4	-14
CC(C)(C)c1csc(NC(=O)Cc2cccs2)n1	-9%	0%	12%	33*	61*
COc1ccc(S(=O)(=O)N2CCCCCC2)cc1C(=O)N(C)CCOc1ccc(Cl)cc1	?	.	13µM*	.	.
CCc1nn(CC(=O)NCCCN(C)Cc2ccccc2)c(=O)c2cc3sc(C)cc3n12	-24%	-1%	-11%	-3	-5
Oc1c(Br)cc(Br)cc1C=Nc1ccc2c(c1)OCCO2	24%	-4%	66%	32*	50*
S=C(NCCN1CCOCC1)Nc1ccccc1Cl	1%	-3%	15%	8	-8
O=C(Cc1ccccc1)Nc1cccc(NC(=O)c2cccs2)c1	?	2%	?	1	4
C/C=C/c1ccc(OCCCCN2C(=O)NC(C)(C)C2=O)c(OC)c1	?	-10%	4%	14*	25
COc1cc(CN(C(=S)NCC(=O)NC2CCCC2)C2CCCC2)cc(OC)c1OC	?	-2%	?	-2	-5
Cc1c(NC(=O)C(C)OC(=O)CCc2c[nH]c3ccccc23)c(=O)n(-c2ccccc2)n1C (stereo not given)	4%	.	?	.	.
COc1cccc2cc(C(=O)NCC3CCCO3)c(=O)oc12 (stereo not given)	.	-5%	27%	30*	33
COc1ccc(C2CC(c3ccccc3OC(=O)/C=C/c3ccccc3)=NN2C(C)=O)cc1 (stereo not given)	10%	4%	2%	6	14
SMILES	Pf growth 96h	LmPK inhibitor	Pf growth 48h	CHX counter	Shiga inhibitor
COc1ccc(C(C)C)cc1S(=O)(=O)N1CCC(C(=O)N2CCN(C)CC2)CC1	-17%	-2%	27%	-3	-8
CCCOc1ccc(/C=C/C(=O)NCc2ccccc2)cc1	-21%	7%	?	-2	12
CC(=O)c1ccc(N2CCN(S(=O)(=O)c3cc(-c4cc(C)no4)ccc3C(C)C)CC2)cc1	?	6%	10µM*	-2	11
COCCN1C(=O)C(CC(=O)Nc2ccccc2)SC1=Nc1ccc(OC)cc1 (stereo not given)	?	3%	.	-10	-4
O=C(C[n+]1cccc(CNC(=O)c2ccc(OC(F)F)cc2)c1)Nc1ccc(F)cc1	0.74µM*	0%	8.3µM*	-2	10
COC(=O)C(CC(=O)c1ccccc1)CC(=O)c1ccccc1	34%	3%	33%	17*	43*
CC(=O)Nc1ccc(C(=O)NCC(=O)OCc2c(F)cccc2Cl)cc1	?	0%	3%	3	24
Cc1ccc(NC(=O)C(c2ccccc2)N2CCN(C(=O)c3ccco3)CC2)cc1Cl (stereo not given)	?	.	10µM*	.	.
CCc1nc(SCc2ccc(Cl)cc2)n[nH]1	6%[5.75 µM]	-1%	72%	33*	41*
Cc1cc(C(=O)N/N=C/c2ccco2)n[nH]1	0%	-10%	122%	29*	46
CN1CCN(C2=C(Cl)C(=O)N(c3ccc(Cl)cc3)C2=O)CC1	.	3%	?	9	25
C=CCOc1ccccc1CN(C(=O)CCl)c1ccc2c(c1)OCO2	12µM*	3%	?	17*	49*
CCCN1CCCC2Cc3nc(N)ncc3CC21 (stereo not given)	12µM*	.	-5%	.	.
COc1cccc(-c2nn3c(-c4cc(C)[nH]n4)nnc3s2)c1	10µM*	0%	.	-3	-10
CCc1ccc(NC(=O)c2cc(Br)ccc2Br)cc1	-45%	8%	5%	11	12
COc1ccc(CCNC(=O)C/C(C)=N/NC(=O)COc2ccc(C)cc2Br)cc1OC	29%	-7%	-8%	2	10
O=C(COc1ccccc1[N+](=O)[O-])N(Cc1cccc(Br)c1)C1CCS(=O)(=O)C1 (stereo not given)	?	-10%	-29%	-7	-1
O=C(Nc1cc2c(cc1Cl)OCCO2)c1ccco1	229%	-12%	214%	28*	93*
Cc1ccc(NC(=O)c2cc(S(=O)(=O)N3CCOCC3)cs2)cc1	34%	4%	?	-3	-5
CC(=O)N1CC[n+]2c(-c3ccc(Cl)cc3Cl)csc21	?	2%	-17%	-3	-6
Cc1noc(-c2ccc(CSCCC(=O)O)cc2)c1NC(=O)OC(C)c1ccccc1Cl (stereo not given)	.	.	.	-2	19
Cc1cc(-c2nc3ccccc3[nH]2)ccc1N	?	16µM*	162%	24	144*
O=C(Cn1cnc2c(cnn2-c2ccccc2)c1=O)NC1CCCC1	25%	1%	30%	8	9
CC(C)CC(=O)NC(=S)Nc1ccc(NC(=O)c2ccco2)cc1	6.6µM*	-1%	?	1	2
CCOc1ccc(NC(=O)CSc2ccc(-c3cccnc3)nn2)cc1	5.9µM*	-2%	-20%	14	-5
COc1ccccc1CN1CCC(n2nccc2NC(=O)CCc2ccccc2)CC1	?	7%	?	2	12
O=C(c1cccc(S(=O)(=O)N2CCc3ccccc32)c1)N1CCN(c2ccccc2)CC1	10µM*	.	?	.	.
COc1cc(/C=C2\C(=N)N3N=C(S(C)(=O)=O)SC3=NC2=O)ccc1OC(=O)c1ccco1	?	-12%	-24%	-3	9
